In all, about 58,000 compounds went through this assay and about 3,400 (5.9%) were called active. The sample holds actives, similar compounds and a random draw of the others, so the mix is not that of the screen. A number with no mark means an inactive call.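 Rule for the calls: active = luminescence count or its row- and column-corrected plate score outside the 99.7% band of the plate's sample wells, on either side; inactive = the rest.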

Chain of D(1A) dopamine receptor (Homo sapiens) (P21728 whole entry, looked up): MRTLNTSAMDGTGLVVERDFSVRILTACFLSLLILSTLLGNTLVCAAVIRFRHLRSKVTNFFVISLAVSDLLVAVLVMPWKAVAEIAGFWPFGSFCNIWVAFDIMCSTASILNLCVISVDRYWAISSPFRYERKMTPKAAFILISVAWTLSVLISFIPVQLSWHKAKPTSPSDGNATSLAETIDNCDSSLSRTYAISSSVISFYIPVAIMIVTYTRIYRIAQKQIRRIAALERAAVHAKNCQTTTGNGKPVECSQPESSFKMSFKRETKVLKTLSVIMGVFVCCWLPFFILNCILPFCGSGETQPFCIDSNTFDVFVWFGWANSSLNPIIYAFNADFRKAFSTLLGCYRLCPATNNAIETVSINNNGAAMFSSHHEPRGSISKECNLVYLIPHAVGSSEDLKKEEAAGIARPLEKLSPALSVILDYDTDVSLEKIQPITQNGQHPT

This experiment addresses D(1A) dopamine receptor (Homo sapiens) (UniProt P21728). Nature of the experiment: D1 CRE-luciferase signal change, two-sided – cell-based, HEK293 D1, dopamine EC30, D1 allosteric modulator project, primary screen (AID 641). The conditions noted are these: dopamine EC30 potentiation, at 10 µM, actives deviate in either direction.
As for `c1csc(-c2nc(-c3ccncc3)no2)c1`, the B-score is 2.02.

With `COc1ccccc1-c1nnc(SCC(=O)Nc2ccccc2)o1`, the B-score is -1.39.

Turning to `CCn1cc(C(=O)N2CC=C(c3ccccc3)CC2)c(=O)c2ccc(C)nc21`, the B-score is 1.17.

Turning to `O=C(C1CC1)N1CCN=C1SCc1ccc(Cl)cc1`, the B-score was 0.0469.

Turning to `CCc1ccccc1N(CC(=O)NCCSCc1ccco1)S(C)(=O)=O`, the B-score is 0.0216.

For the compound `Cc1ccc(SCc2cc(=O)[nH]c(N3CCCCC3)n2)cc1`, the B-score was 1.14.

On to `CCC(C)n1[nH]c(=O)cc1N` (stereo unspecified), for which the B-score is -0.0177.

For `Cc1ccc2nc3n(c(=O)c2c1)CCC3`, the B-score is -0.684.

As to `CC(C)CNS(=O)(=O)c1ccc(OCC(=O)Nc2ccc3c(c2)OCO3)c(Cl)c1`, the B-score was 0.525.

As for `COc1ccc(OC)c(C(=O)c2coc3ccc(OC)cc23)c1`, the B-score was 0.803.

As to `O=c1/c(=C/c2ccc(CNS(=O)(=O)c3ccccc3)o2)sc2n1CCN=2`, the B-score is -0.139.

For the compound `Cc1cccc(Cn2c(SCCO)nc3c2c(=O)n(C)c(=O)n3C)c1`, the B-score was 0.248.

Consider `CCS(=O)(=O)NCCc1ccc(OC)c(OC)c1`, for which the B-score is 0.864.

With `COC(=O)c1ccc(CSc2nc3ccccc3c(=O)n2-c2cccc(OC)c2)o1`, the B-score is 2.88.

As for `COc1ccccc1NC(=O)CSc1nnc(Cc2cccn2C)n1-c1ccc(F)cc1`, the B-score is -0.801.

Regarding `COc1ccc(C(=O)N2CCC(C(=O)Nc3cccc(C)c3)CC2)cc1OC`, the B-score is -0.521.

As for `O=C(CSc1nnc(-c2cccs2)n1-c1ccccc1)NCc1ccco1`, the B-score was 0.124.

Take `COc1ccc(S(=O)(=O)N(C)CC(=O)Nc2ccc3c(c2)OCCO3)cc1OC`: the B-score was 3.86 (active).

`COc1cc(-c2nn3c(-c4cccc(C)c4)nnc3s2)cc(OC)c1OC`: the B-score was 5.22 (active).

As to `CN1CCN(c2nc3c(c(=O)[nH]c(=O)n3C)n2Cc2cccc3ccccc23)CC1`, the B-score was -2.28.

Regarding `C=CCNC(=O)C1CC=CCC1C(=O)O` (stereo unspecified), the B-score was 0.00169.

As for `CC(=O)Nc1ccc(S(=O)(=O)N2CCCC2C(=O)O)cc1` (stereo unspecified), the B-score is -0.232.

In the case of `COc1ccc(Nc2oc(-c3ccccc3Cl)nc2C#N)cc1`, the B-score was 6.96 (active).

`CN(CCc1ccccn1)S(=O)(=O)c1ccc2c3c(cccc13)C(=O)N2`: the B-score is 0.281.

Turning to `COc1ccc(-c2ccc(Nc3ccc(S(=O)(=O)N4CCCC4)cc3)nn2)cc1OC`, the B-score is 1.72.

For `c1ccc(-c2[nH]ncc2-c2nc3ccccc3[nH]2)cc1`, the B-score is 0.738.

On to `Cn1c2ccccc2c2c(C(=O)N3CCN(c4ccc(F)cc4)CC3)cn(C3CCCC3)c(=O)c21`, for which the B-score was 0.395.

On to `Nc1ccc(-c2nnc(-c3ccc(-c4ccccc4)cc3)o2)cc1`, for which the B-score is -0.481.

Consider `O=C(O)C1CCCN(S(=O)(=O)c2cccc3cccnc23)C1` (stereo unspecified), for which the B-score was 0.0158.

`COc1ccc(-n2ncc3c(N4CCc5ccccc54)ncnc32)cc1`: the B-score was -3.03 (active).

Consider `CCN1C(=O)CS/C1=N\c1nccs1`, for which the B-score is 0.211.

In the case of `N#Cc1c(/N=C/N2CCCC2)oc(-c2ccccc2)c1-c1ccccc1`, the B-score was 0.952.

On to `COCCNC(=O)Cn1cc2c(n1)CCCCC2`, for which the B-score is -0.978.

Regarding `Cc1ccc(S(=O)(=O)NC(=O)N2CCCC(C)(C)C2)cc1`, the B-score is -6.08 (active).

On to `COc1cc(-c2nc(-c3ccncc3)no2)cc(OC)c1OC`, for which the B-score was 0.324.

In the case of `COc1ccc(-c2nn3c(-c4ccccc4)nnc3s2)cc1OC`, the B-score is 8.24 (active).

In the case of `COCCNc1nc(-n2nc(C)cc2C)nc2sc3c(c12)CCCC3`, the B-score was 0.116.

Regarding `CC1(C)CC(=O)C=C(NCCCNC2CCCCC2)C1`, the B-score was -0.045.

On to `Cc1nn(-c2ccccc2)c(CC(C)(C)C(=O)O)c1C(=O)O`, for which the B-score is 0.0788.

Regarding `CCOc1ccccc1NC(=O)C1CCN(S(=O)(=O)c2c(C)nn(C)c2C)CC1`, the B-score is -0.536.

On to `CC(=O)Nc1cccc(Oc2cc(C#N)c(C#N)cc2N2CCOCC2)c1`, for which the B-score is 10.6 (active).

As to `N#Cc1nc(N)nc(N(c2ccccc2)c2ccccc2)n1`, the B-score is 4.55 (active).

As to `Cc1cc(C(=O)O)c(S(C)(=O)=O)s1`, the B-score is 0.833.

As for `Cc1ccc(C)c(S(=O)(=O)n2cnc3ccccc32)c1`, the B-score was 0.135.

In the case of `Cc1cc(NC(=O)CN2CCCCC2C)nc2c1c(=O)oc1ccccc12` (stereo unspecified), the B-score was -0.0379.

As to `CC1CCCCN1CC(=O)NCc1ccc2c(c1)OCO2` (stereo unspecified), the B-score is 0.0178.

Regarding `COc1ccc(-c2nn(-c3ccccc3)cc2C(=O)Nc2nc(CC(C)=O)ns2)cc1`, the B-score was 0.451.

Consider `CN=C1SC(C(=O)O)CC(=O)N1C` (stereo unspecified), for which the B-score is -0.346.

On to `Cc1ccc(C(c2nnnn2CS(=O)(=O)c2ccc(C)cc2)N2CCC(C(N)=O)CC2)cc1` (stereo unspecified), for which the B-score is 0.737.

Turning to `CCCS(=O)(=O)N1CCC(C(=O)NCCc2ccc(OC)c(OC)c2)CC1`, the B-score was 1.44 (active).

As to `COc1ccc(-n2c(SC)nc(O)cc2=O)cc1`, the B-score is 0.0194.

As for `COc1ccc(CCNS(=O)(=O)c2ccc(F)cc2)cc1OC`, the B-score is 3.09.

With `CCn1c(SCC(=O)Nc2nc3ccc(OC)cc3s2)nnc1-c1ccoc1C`, the B-score is -0.00542.

As to `CCOc1ccc(OCC)c(NC(=O)C(NS(=O)(=O)c2ccc3c(c2)oc(=O)n3C)C(C)C)c1` (stereo unspecified), the B-score was -0.175.

For `CCn1cc(C(=O)NCc2ccc(OC)cc2OC)c(=O)c2ccc(C)nc21`, the B-score was 5.55 (active).

As for `CN(C)CCNC(CC(=O)Nc1ccc(Cl)c(Cl)c1)C(=O)O` (stereo unspecified), the B-score was 0.834.

Turning to `Cc1ccc(C(c2nnnn2C(C)(C)C)N2CCc3ccccc3C2)cc1` (stereo unspecified), the B-score was -2.5 (active).

Consider `COCCOC(=O)C1=C(C)NC(=O)NC1c1ccc(Cl)cc1` (stereo unspecified), for which the B-score is -0.276.

As to `O=C(Nc1ccc2c(c1)OCCO2)C1CCCN(c2ncccn2)C1` (stereo unspecified), the B-score was -3.93 (active).

As to `COCCNCCOCCOc1cccc(OC)c1`, the B-score was -0.824.

In the case of `N#Cc1nc(Cc2cccc3ccccc23)oc1NCc1ccc2c(c1)OCO2`, the B-score is -0.388.

`CC1CCN(c2oc(-c3ccccc3F)nc2C#N)CC1`: the B-score is 8.13 (active).

Regarding `CCn1c(=N)c(S(=O)(=O)c2ccc(F)cc2)cc2c(=O)n3ccccc3nc21`, the B-score is 4.93 (active).

As to `Cc1ccnc(N2CCCC(C(=O)Nc3cc(F)ccc3C)C2)n1` (stereo unspecified), the B-score is -0.197.

Regarding `Cc1noc(NS(=O)(=O)c2ccc(N3CC(O)=C(c4ccccc4)C3=N)cc2)c1C`, the B-score was 0.215.

On to `FC(F)(F)c1nnc2sc(-c3ccco3)nn12`, for which the B-score is 0.0156.

Take `COc1ccccc1N1CC(O)=C(c2nc3ccccc3s2)C1=N`: the B-score is -0.346.

For the compound `CC(C)C(=O)Nc1cccc(C(=O)Nc2ccc3c(c2)OCO3)c1`, the B-score was -3.26 (active).

With `FC(F)Oc1ccccc1C1CC(c2ccc(Br)s2)Nc2ncnn21` (stereo unspecified), the B-score is 0.0618.

For the compound `CCOc1cccc(=O)c2c(C)n(CC3CCCO3)c(C)c12` (stereo unspecified), the B-score is 0.961.

On to `O=C(NCc1ccccn1)c1cc2ccccc2oc1=O`, for which the B-score was 0.0147.

Regarding `COc1ccc(NC(=O)CN(C)S(=O)(=O)c2ccccc2)cc1OC`, the B-score was -0.205.

As to `CCn1cc(C(=O)NCc2ccc3c(c2)OCO3)c2cc(OC)c(OC)cc2c1=O`, the B-score was 0.436.

Take `Cn1c(=O)[nH]c(=O)c2c1nc(N1CCCCCC1)n2CC(=O)c1ccccc1`: the B-score was 0.0681.

In the case of `COc1nc(NCc2ccc(Cl)cc2)nc(OC)n1`, the B-score is 6.81 (active).

In the case of `Cc1cc(Nc2ccc(Br)cc2F)n2ncnc2n1`, the B-score was -0.165.

Consider `O=P(O)(CN1CCCCC1)CN1CCCCC1`, for which the B-score was -0.0507.

With `O=C(Nc1nncs1)c1ccccc1NS(=O)(=O)c1cccs1`, the B-score is -0.0134.

As to `CCOc1cc(NC(=O)c2ccco2)c(OCC)cc1NC(=O)COc1ccccc1`, the B-score was -0.0288.

In the case of `CCCN1Cc2cccc(C(=O)NCc3ccccc3)c2C1=O`, the B-score was 11.5 (active).

`CCOC(=O)N1CCN(C(=O)CN(c2ccc(C)c(C)c2)S(=O)(=O)c2ccccc2)CC1`: the B-score was -0.0191.

For the compound `COc1ccc(-n2ncc3c(N4CCCc5ccccc54)ncnc32)cc1`, the B-score is 0.526.

`CCOCC(=O)NCc1ccc2c(c1)cc(C)n2C`: the B-score is 0.132.

In the case of `O=C(COc1ccccc1Cl)Nn1cnnc1`, the B-score was -0.264.

For `COc1cccc(-c2nnc(NC(=O)c3ccc(S(=O)(=O)N(CC(C)C)CC(C)C)cc3)o2)c1`, the B-score was -2.79 (active).

In the case of `CC(NC(=O)CN1CCN(Cc2ccc(Cl)cc2)C1=O)c1ccc2c(c1)OCCO2` (stereo unspecified), the B-score is -0.383.

In the case of `COc1ccc(CCNC(=O)CCn2c(=O)oc3ccccc32)cc1OC`, the B-score is 6.86 (active).

Turning to `CCOC(=O)c1sc(NC(=O)C(CC)Sc2nccn2C)nc1C` (stereo unspecified), the B-score is 0.947.

Take `O=C(CCC(=O)OCC(F)(F)C(F)F)NCc1ccccc1`: the B-score is 0.31.

Regarding `Cn1c(Cc2csc(N)n2)nnc1SC/C=C/c1ccccc1`, the B-score is 0.477.

On to `COc1ccc(-n2nc3c(c2NC(=O)Cc2cccc(C)c2)CS(=O)C3)cc1` (stereo unspecified), for which the B-score is 0.123.

`COc1ccc(-c2nnc(SCC(=O)NC3CCCCC3)o2)cc1OC`: the B-score was 5.11 (active).

As to `O=C(Oc1ccccc1)c1ccc2nccnc2c1`, the B-score was 0.299.

Turning to `Cc1cccc(NC(=O)COc2ccc(Br)cc2C)n1`, the B-score is 0.787.

For `COC(=O)c1ccc(/C=N\n2c(C)nnc2C)cc1`, the B-score is -1.78.

As for `Cn1c(=O)n(C)c2cc(C(=O)Nc3ccc4c(c3)OCO4)ccc21`, the B-score was -2.3.

With `O=C(CN1CCOCC1)Nc1cc(Cl)ccc1Cl`, the B-score is -0.306.

`CC1CCC(NC(=O)c2ccc(N3CCCC3=O)cc2)CC1` (stereo unspecified): the B-score was -0.328.

For the compound `Fc1cc(F)c2nc(N3CCOCC3)sc2c1`, the B-score was 0.966.

With `Cn1c(-c2ccco2)nc2cc3ccccc3cc21`, the B-score is -4.84 (active).

In the case of `Cn1c(=O)c2cn(-c3cccc4ccccc34)cc2n(C)c1=O`, the B-score is 3.56 (active).

Values taken from PubChem BioAssay AID641 (Vanderbilt High Throughput Screening Facility, 2007).
